Most compounds without a hit are left out; they make up all but 2.5% or so of the library.
Mcl1 Noxa PPI: Mcl-1/Noxa binding inhibitors, primary screen, biochemical, TR-FRET, 1536-well; Induced myeloid leukemia cell differentiation protein Mcl-1 (Homo sapiens), Q07820; TR-FRET Mcl-1/Noxa peptide binding, 2 h; inhibition, % at 21.7 µM; hit rate 1.5% among 220,000; AID 1022, 2008;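 active = compounds that cut the protein-peptide binding signal by more than 50% relative to plate controls in a single-dose test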;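 note: His-tagged Mcl-1 with rhodamine Noxa BH3 peptide and terbium anti-His antibody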
Target sequence (Q07820 whole entry, looked up): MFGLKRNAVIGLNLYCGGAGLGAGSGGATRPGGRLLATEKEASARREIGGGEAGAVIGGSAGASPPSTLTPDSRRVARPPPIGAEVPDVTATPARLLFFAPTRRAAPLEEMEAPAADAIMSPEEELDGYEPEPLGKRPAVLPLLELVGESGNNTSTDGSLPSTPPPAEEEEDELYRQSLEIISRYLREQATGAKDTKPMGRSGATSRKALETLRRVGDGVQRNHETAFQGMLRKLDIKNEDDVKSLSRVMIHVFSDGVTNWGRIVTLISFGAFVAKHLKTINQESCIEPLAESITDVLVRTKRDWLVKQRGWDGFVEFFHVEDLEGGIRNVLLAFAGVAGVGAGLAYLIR
14-3-3 Bad inh: inhibitors of 14-3-3 zeta/Bad binding, primary screen, biochemical, TR-FRET, bovine 14-3-3 zeta; 14-3-3 protein zeta/delta (Bos taurus), P63103; inhibition, % at 21.7 µM; AID 781, 2007; hit rate 0.71% among 220,000; TR-FRET 14-3-3zeta/Dy647-pBad peptide displacement, 1 h;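 active = inhibition above about 70%, limit read from the data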
Target sequence (P63103 whole entry, looked up): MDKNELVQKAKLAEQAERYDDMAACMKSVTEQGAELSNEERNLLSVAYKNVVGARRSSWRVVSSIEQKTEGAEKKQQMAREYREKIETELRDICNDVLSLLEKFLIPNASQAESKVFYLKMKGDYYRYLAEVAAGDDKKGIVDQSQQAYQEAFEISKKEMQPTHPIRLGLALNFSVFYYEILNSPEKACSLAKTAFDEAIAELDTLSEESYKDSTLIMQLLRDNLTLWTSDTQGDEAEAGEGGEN
Mcl1-Bid inh: Mcl-1/Bid binding inhibitors, primary screen, biochemical, TR-FRET, 1536-well. TR-FRET Mcl-1/Bid-Dy647 peptide binding. inhibition, % at 21.7 µM. hit rate 0.97% among 220,000;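 active = compounds that cut the binding signal by more than half at the single screening dose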;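 note: His-tagged Mcl-1 with europium anti-His antibody binding Bid BH3 peptide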
Bim-Mcl-1: inhibitors of Bim peptide binding to Mcl-1, primary screen, biochemical, bead-based flow cytometry, multiplex | Bim peptide-Mcl-1 binding | Induced myeloid leukemia cell differentiation protein Mcl-1 (Homo sapiens), Q07820 | AID 1009, 2008 | hit rate 0.1% among 190,000 | inhibition, % at 10 µM; in the data active = inhibition above about 40%
MCL1-BIM inh: inhibitors of MCL1 binding to BIM-BH3, primary screen, biochemical, fluorescence polarization; Induced myeloid leukemia cell differentiation protein Mcl-1 (Homo sapiens), Q07820; GST-MCL1 / FITC-Bim-BH3 fluorescence polarization; inhibition, % at 10.9 µM; hit rate 0.68% among 320,000; AID 2057, 2009;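 active = inhibition above the mean inhibition of all tested compounds plus 3 SD, set per campaign, cut at about 40% in these data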;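 note: higher means more loss of mP so more displacement of Bim peptide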
Of the large screens only hits and unclear results are named; the others gave an inactive call.

CCC(SC1=Nc2ccccc2C2=NC(CC(C)C)C(=O)N12)C(=O)Nc1ccc2c(c1)OCO2 (stereo not given)	Mcl1 Noxa PPI 62.1
N#Cc1c(NCCCO)nc(-c2ccco2)c2c1CCCC2	none
COC(=O)c1ccccc1C(=O)c1cccc2ccccc12	none (no result: Mcl1 Noxa PPI, 14-3-3 Bad inh, Mcl1-Bid inh, Bim-Mcl-1)
CCCCOC(=O)Nc1ccccc1C(N)=O	none
O=C(Nc1ccc(S(=O)(=O)Nc2nccs2)cc1)c1cc(-c2ccccn2)nc2ccccc12	none
COc1ccc(C(=O)CSc2nnc(-c3ccco3)c(-c3ccco3)n2)cc1	Mcl1 Noxa PPI 90, Mcl1-Bid inh 54 (no result: MCL1-BIM inh)
COc1ccc(/C=N\NC(=O)c2cc(O)c(O)c(O)c2)cc1CN1CCN(c2ccc(F)cc2)CC1	Mcl1 Noxa PPI 70
O=C(c1ccco1)N1CCN(Cc2cccnc2)CC1	Mcl1-Bid inh 51
O=C(CC(c1ccccc1)(c1ccccc1)c1ccccc1)N[C@@H](Cc1ccccc1)C(=O)O	none
COc1ccc(-c2nnc(Nc3nc4c(OC)cccc4s3)o2)c(OC)c1	none (no result: 14-3-3 Bad inh)
Cc1ccc(-c2ccc(/C=N/N=C3/NC(=O)C(CC(=O)O)S3)o2)c([N+](=O)[O-])c1 (stereo not given)	none
CC(=O)Nc1ccc(NC2=CC(=O)c3ccccc3C2=O)cc1	none (no result: Mcl1 Noxa PPI, 14-3-3 Bad inh, Mcl1-Bid inh, Bim-Mcl-1)
COc1ccc(CNC(C)C23CC4CC(CC(C4)C2)C3)c(OC)c1OC (stereo not given)	none (no result: Mcl1 Noxa PPI, 14-3-3 Bad inh, Mcl1-Bid inh, Bim-Mcl-1)
CC(C)(C)C1=CC(=O)C(=O)C(C(C)(C)C)=C1	Mcl1 Noxa PPI 63
O=c1cc(CSc2nnc(-c3cccs3)n2Cc2ccccc2)nc2sc3ccccc3n12	Mcl1 Noxa PPI 59
COc1ccc(NC(=O)CN2CCN(Cc3ccc4c(c3)OCO4)CC2)cc1OC	none
Cc1ccc(-c2c(C(=O)Nc3ccccc3C)c(C)[nH]c(=S)c2C#N)o1	none
CC(C)CC(=O)c1c[nH]c(C(=O)NCCc2ccccn2)c1	none
COc1cc(NC(=O)CN2CCN(Cc3ccc4c(c3)OCO4)CC2)cc(OC)c1	14-3-3 Bad inh 82
Cc1ccc(-c2csc3nnc(SCC(=O)N4CCN(Cc5ccccc5)CC4)n23)cc1	none
CCCCOc1ccc(C(=O)N/C(=C\c2ccc([N+](=O)[O-])cc2)C(=O)OCc2ccco2)cc1	Bim-Mcl-1 58
CC1Cc2ccccc2N1C(=O)CNCCCN(C)C (stereo not given)	14-3-3 Bad inh 76.5
Cc1cccn2c(NC(=O)c3cccs3)c(-c3ccccc3)nc12	none
O=C(CNCC1CCCCC1)Nc1ccccc1N1CCCCC1	14-3-3 Bad inh 80.4
Cc1ccccc1NC(=O)c1c(C)[nH]c(=S)c(C#N)c1-c1ccc(Cl)cc1	Mcl1-Bid inh 71.3 (no result: Bim-Mcl-1)
O=C(O)CSc1cc(C(=O)c2ccccc2O)cn2c(=O)c3c(-c4ccccc4)csc3nc12	Mcl1 Noxa PPI 86.5
S=C(Nc1ccccc1Cl)Nc1ccc(Cl)cc1Cl	none
CN(C)C(=O)c1cn(N(C)c2ncc(C(F)(F)F)cc2Cl)c(=O)c2ccccc12	Mcl1-Bid inh 61
CNc1sc(C(=O)c2ccc(F)cc2)c(N)c1-c1nc2ccccc2s1	Mcl1 Noxa PPI 92
O=S(=O)(NCc1cccnc1)c1cccs1	none
Cc1ccc(S(=O)(=O)N(C)CC(O)Cn2c3ccccc3c3ccccc32)cc1 (stereo not given)	Mcl1-Bid inh 72
CN(C)NC1CCS(=O)(=O)C1 (stereo not given)	Mcl1 Noxa PPI 51.6
CC(C)C(C(=O)Nc1ccc2c(c1)OCO2)N1C(=O)c2ccccc2C1=O (stereo not given)	none
CCOc1ccccc1N1CCN(Cc2ccco2)CC1	none
COc1ccc(N2CCN(C(=O)CSc3nnc(-c4cc5ccccc5cc4O)n3C)CC2)cc1	none
C/C(=N\O)C(C)(C)Nc1ccc(F)cc1	none (no result: Bim-Mcl-1)
CCN1CCc2c(OCc3ccc(C(=O)OC)o3)cccc2C1=O	Mcl1-Bid inh 92
CCc1cc(CN2CCOCC2)c(NC(=O)c2ccccc2)s1	none
O=C1CCCC2=C1C(c1ccccc1)C1C(=O)c3ccccc3C1=N2 (stereo not given)	Mcl1 Noxa PPI 58
S=c1[nH]nc(C2CCCCC2)n1/N=C/c1ccccc1Cl	none (no result: Mcl1 Noxa PPI, 14-3-3 Bad inh, Mcl1-Bid inh, Bim-Mcl-1)
O=C(Cc1ccccc1)Nc1ccccc1N1CCOCC1	none
O=C(Nc1ccnc(=O)[nH]1)c1sc2ccccc2c1Cl	Mcl1-Bid inh 58 (no result: Bim-Mcl-1)
COCc1cc(=O)n2[nH]c(-c3ccsc3-n3c(C)ccc3C)cc2n1	Mcl1 Noxa PPI 69
Cc1cccc(NC2=C(NCCO)C(=O)c3ccccc3C2=O)c1	none
COc1ccc(-c2nnc(Nc3nc4c(OC)cccc4s3)o2)cc1	Mcl1 Noxa PPI 56.8, Mcl1-Bid inh 56.4
CSc1nc(-c2ccco2)nn1S(=O)(=O)c1ccccc1	14-3-3 Bad inh 81
CC(=O)c1cccc(NC(=S)Nc2ccn(Cc3cccc4ccccc34)n2)c1	none
CCc1ccc(CN(C)CC(=O)Nc2ccccc2[N+](=O)[O-])cc1	none
Cc1sc2ncnc(N(C)C3CCCCC3)c2c1C	none (no result: Mcl1 Noxa PPI, 14-3-3 Bad inh, Mcl1-Bid inh, Bim-Mcl-1)
O=C(Nc1ccc2ccccc2c1)c1cn(-c2ccccc2)nc1-c1cccs1	none
COc1ccc2[nH]c3c(N4CCc5ccccc5C4)ncnc3c2c1	Mcl1 Noxa PPI 61.5 (no result: Bim-Mcl-1)
CC(C)NC(=O)CSCc1ccccc1Cl	none
CCOc1ccc(S(=O)(=O)n2cnc(C)c2)cc1	none (no result: Mcl1 Noxa PPI, 14-3-3 Bad inh, Mcl1-Bid inh, Bim-Mcl-1)
O=C(N/N=C\c1c(O)ccc2ccccc12)c1cncc(Br)c1	none (no result: Mcl1 Noxa PPI, 14-3-3 Bad inh, Mcl1-Bid inh, Bim-Mcl-1)
CN1/C(=C\P(=O)(N(C)C)N(C)C)C(C)(C)c2ccccc21	MCL1-BIM inh 47
O=C1C=C(c2ccc(Cl)cc2)OC2(CCCC2)O1	14-3-3 Bad inh 72
Cc1cc(C)c2nc(-c3cccc(Cl)c3)c(C)c(C(=O)N3CCOCC3)c2c1	none (no result: Mcl1 Noxa PPI, 14-3-3 Bad inh, Mcl1-Bid inh, Bim-Mcl-1)
C=C(C)Cn1c(N)cc(=O)nc1SCC(=O)Nc1cccc(C(F)(F)F)c1	none (no result: Mcl1 Noxa PPI, 14-3-3 Bad inh, Mcl1-Bid inh, Bim-Mcl-1)
O=C(O)[C@H](Cc1ccccc1)NC(=O)C(c1ccccc1)(c1ccccc1)c1ccccc1	14-3-3 Bad inh 88
CN(C)c1ccc(Sc2nnc(NC(=O)Nc3ccc(Cl)cc3Cl)s2)cc1	Mcl1 Noxa PPI 89.0
O=S(=O)(c1ccc2nc(-c3ccco3)c(-c3ccco3)nc2c1)N1CCOCC1	Mcl1 Noxa PPI 90
CCN1CCCc2cc(CN(CCN3CCOCC3)C(=S)Nc3ccc(OC)cc3)ccc21	none
COc1cc(/C=C2/SC(=O)NC2=O)ccc1Oc1ccc([N+](=O)[O-])cc1[N+](=O)[O-]	Mcl1 Noxa PPI 90 (no result: Bim-Mcl-1)
Nc1[nH]n2c(=O)cc(-c3ccccc3)nc2c1N=Nc1ccc2c(c1)OCO2	Mcl1 Noxa PPI 60
CCC(=O)Nc1nnc(Sc2ccc(N(C)C)cc2)s1	none
O=C(NNC(=S)NC(=O)c1sc2ccccc2c1Cl)c1ccc(Cl)cc1	Mcl1 Noxa PPI 53
COc1ccccc1-c1nc(C#N)c(NCc2ccc(F)cc2)o1	none
O=C(CCc1ccccc1)NC1C2CC3CC(C2)CC1C3 (stereo not given)	none (no result: Mcl1 Noxa PPI, 14-3-3 Bad inh, Mcl1-Bid inh, Bim-Mcl-1)
Cc1cccc(C)c1NC(=O)C1c2ccccc2Oc2ccccc21	Mcl1-Bid inh 81.0
COc1ccc(CNC(=O)C(C)NS(=O)(=O)c2ccc(C)cc2)cc1 (stereo not given)	none

Source: PubChem
